# From PubChem
# aSyn 5UTR act: Activators via SNCA 5'UTR binding, MLPCN. activity score, % (tested at 7.5 µM), hits read low. alpha-synuclein 5'UTR reporter, activators screen. actives 7.1% (n = 300,000); in the data active = activity score below about -60%
# The depositor's hits bear a star. Only a sample is shown.
SMILES,aSyn 5UTR act
CS(=O)(=O)N1CCN(c2ccccc2NC(=O)c2ccc([N+](=O)[O-])o2)CC1,-123*
COc1ccc(CCNC(=O)C2CC(c3cccc([N+](=O)[O-])c3)=NO2)cc1 (stereo unspecified),-112*
Cc1c(C(=O)NC2CCC(C)CC2)oc2ccccc12 (stereo unspecified),-143*
Cc1cc(C)nc(Nc2n[nH]c(-c3ccccc3Cl)n2)n1,-141*
COc1ccc(OCCN2C(=O)c3cccc(N)c3C2=O)cc1,-98*
COc1ccccc1C(=O)NC(=Nc1nc2ccccc2o1)NC(=O)c1ccccc1OC,-92*
C/C(=N\NC(=O)c1ccc(NS(=O)(=O)c2cccs2)cc1)c1ccccn1,71
COc1cccc(C(=O)Nc2nnc(-c3ccccc3)s2)c1OC,-113*
COc1ccc(/C=c2/sc3n(c2=O)C(c2ccccc2OC)C2=C(N=3)c3ccccc3CC2)cc1O (stereo unspecified),94
Cc1ccccc1NC(=O)c1cccc2nccnc12,-74*
Cc1ccc(NC(=O)c2cncc(Br)c2)nc1,-89*
CCOc1cc(CNCCCN2CCOCC2)cc(Br)c1OCc1ccccc1Cl,96
CC(C)(C)c1nnc(N/N=C/c2cc(Br)ccc2O)n(N)c1=O,116
COc1ccc(/C=C/C(=O)Nc2ccccc2C(=O)NCC(c2ccc(OC)cc2)N(C)C)cc1 (stereo unspecified),-80*
COc1ccc(/C=C/c2nc3ccccc3c(=O)o2)cc1,102
COC(=O)CN(C)C(=O)c1ccc2nc(Cc3cccc(Cl)c3)oc2c1,-109*
CC(C)(C)C(=O)NC(=S)Nc1sc2c(c1C#N)CCCCC2,-106*
N#C/C(=C\c1ccc(OC(=O)c2ccc(Cl)s2)cc1)c1nc2ccccc2[nH]1,-287*
COc1ccc(CNc2nc(Cl)c(C#N)s2)cc1,-95*
Cc1cc(C(=O)CSc2nnnn2-c2ccccc2)c(C)n1CC1CCCO1 (stereo unspecified),-105*
CCN(CCn1cccn1)C(=O)c1cc(COc2cc(C)ccc2C)on1,-79*
Oc1ccc(-c2nccc(-c3ccc(F)cc3)n2)cc1,-144*
Cc1ccc(-n2c(C)cc(C(=O)CSc3nncs3)c2C)cc1,-172*
O=c1[nH]cnc2cc(-c3ccccc3)sc12,-95*
CCc1ccc(/C=C/C(=O)c2cc(Br)ccc(=O)c2O)cc1,72
SMILES,aSyn 5UTR act
O=C1C(=O)N(c2ccccc2)C(c2ccccc2[N+](=O)[O-])/C1=C(\O)c1ccccc1 (stereo unspecified),-93*
Cc1ccc(C(=O)Cc2cc3ccccc3oc2=O)c(C)c1,-130*
COc1cc(/C=C/C(=O)c2ccc3c(c2)OCCO3)cc(Br)c1OCC(=O)N(C)C,-819*
Cc1ccc(C2=Nc3ccccc3N=C(C(Cl)Cl)C2)cc1,-76*
Cc1ccc(S(=O)(=O)c2ccc([N+](=O)[O-])cn2)cc1,-73*
Cc1ccc(C(=O)NCCSC(C)(C)C)cc1[N+](=O)[O-],-119*
CCOC(=O)c1ccc(CSc2nnc(-c3ccncc3)n2N)cc1,-63*
Cc1cc(C)n(-c2nc(-c3ccc(Cl)cc3)cs2)n1,-93*
CC(=O)Nc1ccc(-c2cc(N)n(-c3ccccc3)n2)cc1,-162*
Cc1ccccc1-n1c(SCC(=O)N/N=C/c2c(C)nn(-c3ccccc3)c2C)nc2ccccc2c1=O,58
c1ccc(-c2nc(-c3ccc(-c4ccon4)s3)no2)cc1,-104*
C=CC[n+]1c(-c2ccc(C)cc2)csc1Nc1ccc(NC(C)=O)cc1,100
COc1ccc(OC)c2nc(-c3ccc4c(c3)OCO4)ccc12,-90*
Cn1c(CNc2ccccc2)nc2ccccc21,-113*
C=CCNc1nc(C(=O)OCC(=O)c2ccc(OC)cc2OC)cs1,-82*
O=C(Nc1ccccc1)c1ccc(COc2ccccc2)cc1,-109*
S=C(NNC(=S)Nc1ccccc1)Nc1ccccc1,-145*
CCN(CC)CCCC(C)NC(=O)c1c(NC(=O)c2ccccc2)sc2c1CCCC2 (stereo unspecified),-79*
c1ccc2c(c1)CCN(c1nc3ccccc3n3cnnc13)C2,-122*
CCc1ccc(/C=C2/C(=O)N(C)C(=S)N2CC(=O)OC)s1,-81*
CCN(CC)c1ccc(/C=N/NC(=O)c2cccc(S(=O)(=O)N3CCOCC3)c2)c(O)c1,129
CC(C)Sc1nnc(NC(=O)c2ccco2)s1,-64*
COc1ccc(OCCCn2cc(/C=C3/C(=N)N4C=C(C)SC4=NC3=O)c3ccccc32)cc1,-70*
Cc1nn(C)c(C)c1S(=O)(=O)N1CCC(C(=O)Nc2ccc3c(c2)OCCO3)CC1,-111*
C(=C\c1ccccc1)/C=N/N1CCN(Cc2ccccc2)CC1,-74*
SMILES,aSyn 5UTR act
Cc1cccc(-c2noc(CCc3ccccc3)n2)c1,-121*
Cc1cc(Nc2ccccc2)nc(-c2ccccc2O)n1,-101*
N/C(=N\NC(=O)c1cccs1)c1cc2ccccc2oc1=O,-64*
CC(=O)Nc1ccc2c(c1)C(=O)c1ccccc1C2=O,-185*
O=[N+]([O-])c1ccc(F)cc1OCc1nc(-c2cccs2)no1,-177*
O=c1oc(-c2cccs2)nc2sc3c(c12)CCCCC3,-90*
CC(C)N1C(=O)/C(=C/c2nc3ccccc3c(=O)n2-c2ccccc2)c2ccccc21,-66*
O=C(O)c1ccc(N/N=C/c2ccc(-c3ccccc3Cl)o2)cc1,-65*
FC(F)(F)c1cnc(COc2ccc(Cl)cc2Cl)c(Cl)c1,-82*
Cc1ccc2c(CC(=O)N3CCc4ccccc43)coc2c1,-161*
COC(=O)c1sccc1-c1ccc(C(=O)Nc2cccnc2)o1,-76*
CC1=C(C)CC(C(=O)NCC(=O)c2ccccc2)C(C(=O)O)C1 (stereo unspecified),-169*
N#CCc1ccc(NC(=O)Nc2cccc(Cl)c2)cc1,-143*
CC/C(=N\NC(=O)c1c[nH]c2ccccc12)c1cccs1,-122*
CC(=O)c1c(C)[nH]c(C(=O)Nc2cccc(C(F)(F)F)c2)c1C,-100*
O=C(Cn1cc(SCc2cccc(Cl)c2)c2ccccc21)N1CCOCC1,-153*
O=C(/C=C/c1ccc(-c2ccc(F)cc2)o1)N1CCCC1,-127*
CC1=CN2C(=N)/C(=C/c3ccc(C)o3)C(=O)N=C2S1,-80*
O=C(CC(=O)c1cc(Cl)ccc1O)c1ccccc1,-99*
Cc1cc(C(=O)Nc2cccc(C(=O)O)c2)c(C)o1,-92*
COc1cc(SC)ccc1C(=O)Nc1cccc(C)n1,-88*
CN1CCN(Cc2cc(COCc3ccccc3)c3cccnc3c2O)CC1,99
CC(C)NC1=C(Cl)C(=O)c2ccccc2C1=O,-91*
CC(C)c1ccc(/C=C/C(=O)N2CCOCC2)cc1,-156*
COc1cccc(NC(=O)COc2ccccc2)c1,-144*
SMILES,aSyn 5UTR act
COc1ccc(C2N=C(c3ccccc3)NO2)cc1OC (stereo unspecified),-142*
COc1ccc2cc(C(=O)Nc3ccccc3)sc(=O)c2c1OC,-78*
Cc1cc(O)ccc1Nc1nc(-c2cccs2)cs1,-101*
Cc1cccc2nc3c(nc12)-c1ccccc1C3=O,-106*
c1ccc(-c2ccc3c(c2)NCCN3)cc1,-113*
CCOc1cc(/C=N/Nc2cc(C)nc(-n3nc(C)cc3C)n2)ccc1O,68
Cc1ccc(C(=O)N/N=C2\CCc3ccccc32)c(C)c1,-139*
O=C(NCc1cccnc1)c1cc(-c2ccco2)on1,-72*
O=C(Nc1ccc2c(c1)CCC2)C1CCCN(c2ncccn2)C1 (stereo unspecified),-157*
Cc1c(Cl)cccc1NC(=O)c1cc(C2CC2)on1,-207*
Cc1[nH]c2ccccc2c1/C=N/Nc1ccccn1,-100*
COc1cc(OC)c(C2CC(=O)N3CN(c4ccc(C)cc4)CSC3=C2C#N)cc1OC (stereo unspecified),-127*
COc1ccc(C(=O)N/N=C(\C)c2cccc(NC(=O)c3ccc(F)cc3)c2)c(OC)c1,-66*
